Screens: PubChem, several laboratories
In the library only some 3.7% were active in any assay of this set; here they are far more common.
NALP3 yeast inh: NALP3 inflammasome inhibitors in reconstituted yeast, primary screen, luminescence, uHTS; Yeast reconstituted NLRP3/ASC/caspase-1, beta-gal luminescence, 24 h; inhibition, % at 10 µM; actives 0.39% (n = 330,000);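 active = inhibition of 50% or more; inactive = inhibition below 50%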;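 note: plate controls were induced DMSO wells for no effect and uninduced yeast grown without galactose for full effect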
tim10-1 inh: growth inhibitors of tim10-1 mutant yeast, primary screen, luminescence, uHTS; S. cerevisiae tim10-1 ts strain growth, BacTiter-Glo, 24 h; inhibition, % at 20 µM; actives 2.2% (n = 330,000); AID 463190, 2010;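 active = inhibition of at least 40%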;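 note: mutant grown at 25 °C; 0% = DMSO wells with yeast and 100% = wells holding no yeast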
PfHsp90 set2: growth inhibition of PfHsp90-expressing yeast, primary screen, antimalarial PfHsp90 inhibitor project, S. cerevisiae, BacTiter-Glo luminescence, single point, set 2; BacTiter-Glo ATP, 48 h; yeast lacking PDR1 and PDR3 efflux regulators; inhibition, % at 9.4 µM; AID 504621, 2011; actives 0.32% (n = 310,000);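 active = every replicate shows inhibition above about 80%, whatever the replicate mean, limit read from the data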;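 note: 0% = DMSO neutral controls and 100% = 20 µM radicicol positive controls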
tim23-1 inh: growth inhibitors of tim23-1 mutant yeast, primary screen, luminescence, uHTS. S. cerevisiae tim23-1 growth, BacTiter-Glo luminescence, 24 h. inhibition, % at 20 µM. actives 1.3% (n = 330,000). AID 463212, 2010;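 active = growth inhibition of the mutant yeast at or above 50%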;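 note: temperature-sensitive mutant grown at 25 °C; plate controls were DMSO-treated mutant yeast for no effect and medium wells lacking yeast for full effect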
TIM10 inh: growth inhibitors of isogenic TIM10 control yeast, primary screen, counter-screen for tim10-1 yeast inhibitor project, luminescence, uHTS; S. cerevisiae TIM10 strain growth, BacTiter-Glo luminescence, 24 h; inhibition, % at 10 µM; actives 1.4% (n = 330,000); AID 463195, 2010;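 active = inhibition of 40% or more at the single tested concentration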;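 note: wild-type TIM10 isogenic control strain grown at permissive 25 °C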
Starred values were filed as active, the others as inactive; · = no result shown.

SMILES	NALP3 yeast inh	tim10-1 inh	PfHsp90 set2	tim23-1 inh	TIM10 inh
CCOC(=O)C1=C(N)N2C(=O)C(C)SC2=C(C(=O)OC)C1c1ccccc1OC (stereo not given)	15.9	24.8	133.4*	-16.1	-15.3
O=C(NCc1ccccc1)C1CCCN1C(=O)Nc1ccccc1[N+](=O)[O-] (stereo not given)	7.9	-0.8	-25.1	-1.9	1.1
CCOC(=O)N1CCN(c2nc3ccccn3c(=O)c2C=O)CC1	-2.6	18.4	2.3	-2.2	-7.4
COc1ccc(C2=CC3=C(Br)C(=O)C(C)(OC(=O)C4CCCC4)C(=O)C3=CO2)cc1 (stereo not given)	6.3	17.6	110.2*	18.1	12.3
N#Cc1cc2cc3c(cc2nc1SCC(=O)N1CCOCC1)OCCO3	-6.5	18.3	-11.0	1.0	-10.9
O=C1C=CC(=O)N1CCCCCCCCCCN1C(=O)C=CC1=O	·	·	107.4*	·	·
O=C(c1ccccc1)c1ccccc1N1C(=O)C=CC1=O	36.0	10.9	106.7*	9.6	14.6
CC(C)CC(NC(N)=O)C(=O)OCC(=O)Nc1ccc(OC(F)F)cc1 (stereo not given)	5.4	8.2	55.3	-5.6	0.0
CC(C)C1Nc2c(O)cc(Cl)c([N+](=O)[O-])c2C2C=CCC21 (stereo not given)	·	·	110.2*	·	·
Cc1ccccc1-c1nc2ccccc2[nH]1	29.4	-31.7	-18.5	37.3	5.1
O=C(COc1c(Br)cc(Br)c2cccnc12)N1CCCCC1	2.7	33.8	-27.8	31.8	-9.6
O=C(c1ccc(-c2ccccc2)c(F)c1)C1CCCN(C(=O)c2cncs2)C1 (stereo not given)	21.5	-117.1	88.8*	-170.2	-28.5
C=CCNc1ccccc1S(=O)(=O)NCc1ccccc1	·	4.8	-10.3	26.6	-27.6
COc1cccc(Nc2ncnc3onc(-c4ccccc4OC)c23)c1	26.5	4.3	-15.0	13.2	16.1
Cc1cc(C(F)(F)F)nn2cnnc12	15.5	5.6	-2.0	-8.9	5.2
Cc1cccc(/C=C2\Sc3ccc(C(=O)N4CCOCC4)cc3N(C)C2=O)c1	19.5	17.3	6.0	9.6	-1.6
O=C(Nc1cccc(S(=O)(=O)N2CCCCCC2)c1)c1ccc(Cl)nc1	-0.6	-12.9	·	10.4	-36.9
CCCCCCC(=O)N(O)C1CC(=O)N(c2ccc(F)cc2)C1=O (stereo not given)	8.8	31.8	109.1*	31.2	24.3
CC(=NNc1nc2ccccc2o1)c1cc2ccccc2cn1	·	·	144.7*	·	·
O=C(NC(c1ccc(Cl)cc1)c1cc(Cl)c2cccnc2c1O)c1cccnc1 (stereo not given)	·	·	101.8*	·	·
O=C(COC(=O)c1ccc([N+](=O)[O-])s1)NNC(=O)c1ccccc1	17.4	6.6	·	26.8	15.7
N/C(=N\OC(=O)c1cccnc1)c1ccccc1Cl	10.5	5.9	0.0	12.6	20.1
CC(=NNc1nc2ccccc2s1)c1ncccn1	·	·	114.6*	·	·
COc1ccc(CN=C(Nc2ccccc2)SC2CC(=O)N(C)C2=O)cc1 (stereo not given)	2.1	26.8	18.6	25.5	12.8
CCCCNC(=O)Cn1c(=O)c2c(ncn2CCC(C)C)n(Cc2ccccc2)c1=O	20.1	-8.7	23.0	-1.2	8.7
SMILES	NALP3 yeast inh	tim10-1 inh	PfHsp90 set2	tim23-1 inh	TIM10 inh
O=C(NCCc1ccccc1)c1ccc(CS(=O)Cc2ccc(Cl)cc2)o1 (stereo not given)	12.9	12.1	7.9	5.6	11.0
Cc1ccc(C(=O)O)cc1N=Cc1cc(Br)cc(Br)c1O	·	·	107.4*	·	·
Cc1nc2nc(C)c(NS(=O)(=O)c3ccc(Cl)cc3)c(=O)n2[nH]1	-2.6	5.2	-15.2	12.1	4.0
COc1ccc(CCn2c(=O)[nH]c3cc(C(=O)N4CCN(c5ccccn5)CC4)ccc3c2=O)cc1OC	2.0	-1.2	-10.8	-8.0	-6.0
CC(=NNc1nc2ccccc2o1)c1ncccn1	·	·	125.6*	·	·
CCc1ccc(OCC(=O)NNC(=S)NC(=O)C2CC2)c(Br)c1	42.5	12.4	107.6*	20.2	-11.1
Cc1ccc(/C=[N+](\[O-])c2ccc(N(C)C)cc2)c2nsnc12	26.8	30.4	108.6*	44.2	28.3
